Here are results for 8 compounds from PubChem BioAssay (NCI).

Test systems include HCT-15 colon; HT29 colon; SNB-75 CNS; SNB-19 CNS; U251 CNS; PC-3 prostate; SK-MEL-5 melanoma; UACC-62 melanoma; LOX IMVI melanoma; SK-MEL-28 melanoma; SK-MEL-2 melanoma; UO-31 renal; ACHN renal; CAKI-1 renal; A498 renal; CCRF-CEM leukemia; MOLT-4 leukemia; EKVX NSCLC; SN12C renal; TK-10 renal.
Experiment in all cases: NCI-60 one-dose screen, 48 h (100 = growth as untreated, 0 = no growth, -100 = all killed)
Common to all, as to details: 10 µM unless noted

Compounds without any hit were thinned out: in the full panel of roughly 83,000, 20% have a hit.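 Single-dose data. Exposure time 48 hours. Values below 10 considered active.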 A number with no mark means an inactive call. Activity calls are given as the source filed them.

For `CN(C)CCCNC(=O)c1cncnc1Nc1ccc2c(ccn2Cc2cccc(F)c2)c1`, the growth with HCT-15 colon was 63.2%; in the assay with HT29 colon, 39.1%; in the assay on SNB-75 CNS, 78%; in the assay with SNB-19 CNS it was 92.5%; in the assay on U251 CNS it was 68.9%; in the assay on PC-3 prostate, 86%. In addition, the growth was 91.4% in the assay with SK-MEL-5 melanoma; 100% in the assay with UACC-62 melanoma; 76.7% in the assay on LOX IMVI melanoma; 89.6% in the assay with SK-MEL-28 melanoma; 107% in the assay on SK-MEL-2 melanoma; 71.5% in the assay on UO-31 renal. Also, the growth in the assay with ACHN renal was 102%; in the assay with CAKI-1 renal it was 83.7%; with A498 renal it was 32.7%; with CCRF-CEM leukemia it was 67%; with MOLT-4 leukemia, 72%.

For `COc1ccc(-c2cc(-c3cn(-c4cccc(Cl)c4)nc3-c3ccc(OC)cc3)on2)cc1`, the growth is 91.2% in the assay on HCT-15 colon; 93.6% in the assay on HT29 colon; 99.2% with SNB-75 CNS; 92.7% in the assay on SNB-19 CNS; 90.2% in the assay on U251 CNS; 86.5% in the assay with PC-3 prostate. Besides, the growth in the assay with SK-MEL-5 melanoma was 98%; in the assay with UACC-62 melanoma it was 94%; in the assay on LOX IMVI melanoma, 102%; in the assay with SK-MEL-2 melanoma it was 86.8%; in the assay with EKVX NSCLC it was 98.8%; with SN12C renal, 89%. Moreover, the growth was 77.3% in the assay with UO-31 renal; -45.1% (active) in the assay on TK-10 renal; 101% in the assay with ACHN renal; 93.5% with CAKI-1 renal; 78.6% in the assay on A498 renal; 88.1% in the assay on CCRF-CEM leukemia. In addition, the growth in the assay with MOLT-4 leukemia was 77%.

In the case of `Nc1ccc(Br)cc1C(F)(F)F`, the growth was 106% in the assay with HCT-15 colon; 108% with HT29 colon; 109% in the assay with SNB-75 CNS; 104% with SNB-19 CNS; 109% with U251 CNS; 105% with PC-3 prostate. Moreover, the growth is 103% with SK-MEL-5 melanoma; 108% in the assay on UACC-62 melanoma; 99.2% in the assay on LOX IMVI melanoma; 104% with SK-MEL-2 melanoma; 109% with EKVX NSCLC; 99.8% in the assay on SN12C renal. Moreover, the growth in the assay on UO-31 renal is 88.1%; in the assay on ACHN renal, 96.5%; in the assay with CAKI-1 renal, 104%; in the assay on A498 renal, 107%; in the assay with CCRF-CEM leukemia it was 101%; with MOLT-4 leukemia, 108%.

For the compound `Clc1ccc(-c2nc(C(Cl)Cl)nc3cc(-c4ccccc4)nn23)cc1`, the growth in the assay on HCT-15 colon is 8.19% (active); with HT29 colon, 5.93% (active); with SNB-75 CNS, -13.1% (active); with SNB-19 CNS, 25.2%; in the assay with U251 CNS it was 7% (active); in the assay with PC-3 prostate, 41.2%. Further, the growth was 82.2% with SK-MEL-5 melanoma; 79.8% in the assay on UACC-62 melanoma; 78.5% in the assay with LOX IMVI melanoma; 84.5% with SK-MEL-2 melanoma; -12.8% (active) in the assay with EKVX NSCLC; 65.1% in the assay with SN12C renal. The growth with UO-31 renal is 47.3%; with TK-10 renal it was 36.8%; in the assay with ACHN renal, -52.8% (active); in the assay with CAKI-1 renal it was -15.8% (active); in the assay with A498 renal, -15.8% (active); with CCRF-CEM leukemia, 53.4%. The growth in the assay on MOLT-4 leukemia was 31.7%.

With `CSc1ccc2c3c(n(C[C@H](O)CO)c(=O)c2c1)-c1ccccc1C3=O`, the growth with HCT-15 colon is 18.6%; in the assay on HT29 colon, 16.5%; in the assay with SNB-75 CNS, 61.2%; with SNB-19 CNS, 32.6%; with U251 CNS it was 14.2%; in the assay with PC-3 prostate, 44.5%. Also, the growth in the assay with SK-MEL-5 melanoma is 44.3%; in the assay on UACC-62 melanoma it was 37.5%; in the assay on LOX IMVI melanoma, -3.11% (active); in the assay with SK-MEL-2 melanoma it was 104%; in the assay on EKVX NSCLC, 77.1%; with SN12C renal it was 23.1%. Besides, the growth is 19.9% in the assay on UO-31 renal; 70.7% in the assay with TK-10 renal; -41% (active) with ACHN renal; 27.9% with CAKI-1 renal; 52.3% in the assay with A498 renal; -4.25% (active) in the assay on CCRF-CEM leukemia. In the assay with MOLT-4 leukemia, the growth is -17.8% (active).

As to `COC12C=C/C(=C(/C(=O)OCc3cncnc3)C(=O)CCCCCCCCC3(OC)C=C/C(=C(/C(=O)OCc4cncnc4)C(=O)CCCCCCCC1)O3)O2`, the growth is -49.1% (active) in the assay with HCT-15 colon; 1.94% (active) in the assay with HT29 colon; 22.4% in the assay with SNB-75 CNS; 10.9% in the assay on SNB-19 CNS; -36.5% (active) in the assay with U251 CNS; -55.1% (active) in the assay on PC-3 prostate. Also, the growth was -79.9% (active) in the assay with SK-MEL-5 melanoma; -56.9% (active) in the assay with UACC-62 melanoma; -61.8% (active) in the assay with LOX IMVI melanoma; -13.1% (active) in the assay on SK-MEL-2 melanoma; -20.5% (active) in the assay on EKVX NSCLC; -34.7% (active) in the assay on SN12C renal. The growth is -73.6% (active) with UO-31 renal; -23.6% (active) in the assay on TK-10 renal; -93.7% (active) in the assay on ACHN renal; -43.5% (active) in the assay on CAKI-1 renal; -94.1% (active) in the assay with A498 renal; -18.2% (active) in the assay on CCRF-CEM leukemia. Besides, in the assay on MOLT-4 leukemia, the growth is -13.4% (active).

Take `C=CN(C(=O)N1CCN(c2cc3c(cc2F)c(=O)c(C(=O)O)cn3C2CC2)CC1)c1nc(-c2ccc(Cl)cc2)cs1`: the growth with HCT-15 colon was 24.6%; in the assay on HT29 colon, 40.2%; with SNB-75 CNS, 80%; with SNB-19 CNS it was 59.5%; with U251 CNS, 23.6%; with PC-3 prostate, 40.3%. For the same compound, the growth in the assay on SK-MEL-5 melanoma was 81.9%; in the assay with UACC-62 melanoma, 60.3%; in the assay with LOX IMVI melanoma it was 28.6%; with SK-MEL-2 melanoma, 86.5%; with EKVX NSCLC, 81.8%; with SN12C renal, 54.5%. Further, the growth in the assay on UO-31 renal was 55.9%; in the assay with TK-10 renal, 83.6%; in the assay on ACHN renal, 70.5%; in the assay on CAKI-1 renal it was 2.83% (active); in the assay with A498 renal it was 56%; in the assay on CCRF-CEM leukemia it was 33.5%. Also, in the assay with MOLT-4 leukemia, the growth is 58.2%.

Regarding `CN(C)c1ccc(C(=S)c2ccc(N(C)C)cc2)cc1`, the growth in the assay with HCT-15 colon is 43%; in the assay on HT29 colon, 30.9%; with SNB-75 CNS, 78.1%; in the assay on SNB-19 CNS it was 72.6%; in the assay on U251 CNS, 62.4%; in the assay with PC-3 prostate, 71.2%. For the same compound, the growth in the assay with SK-MEL-5 melanoma was 30.5%; with UACC-62 melanoma, 52.2%; in the assay on LOX IMVI melanoma, 69%; with SK-MEL-2 melanoma, 58.5%; with EKVX NSCLC it was 98.2%; in the assay with SN12C renal, 75.6%. Further, the growth is 59% with UO-31 renal; 82.7% with TK-10 renal; 93.4% in the assay with ACHN renal; 87.1% in the assay on CAKI-1 renal; 62.6% in the assay on A498 renal; 77.3% with CCRF-CEM leukemia. Moreover, the growth in the assay on MOLT-4 leukemia was 75.5%.
